Source: PubChem
Shown are actives, neighbours in structure and some others; about 19% of the full set was active somewhere.
HT1080-NT tox – kills 2HG-producing HT-1080-NT fibrosarcoma cells. 1.6% of 360,000 active. Potency, µM (top dose mostly 46.1 µM), without a hit: top-dose activity, negative = less viability, hits mostly cytotoxic. HT-1080-NT fibrosarcoma viability, CellTiter-Glo ATP luminescence, 48 h;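 also: NT is the 2HG producing partner of a matched IDH1 knockdown line; potency is read from the fitted curve at half-maximal effect; 0% = DMSO-treated cells and -100% = media-only wells without cells; nearly all actives have a fitted effect of over 55% in size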
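Viability of the 2HG-overproducing fibrosarcoma line after 48 hours of compound exposure at 37 degrees C was determined by luminescence with CellTiter-Glo, and concentration-effect curves were then fitted and categorized.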
TDP1 cell CPT – growth inhibition of DT40 Tdp1-/-;hTDP1 cells with camptothecin (screen for TDP1 inhibitors). chicken DT40 Tdp1-/-;hTDP1 cells + 20 nM CPT, ATP luminescence, 48 h. Potency, µM (top dose mostly 46.2 µM), inactives show at the top dose activity change, negative = growth inhibition, most hits filed as inhibitors. 12% of 420,000 active; also: potency is read from the fitted curve at half-maximal effect; nearly all actives have a fitted effect of over 55% in size
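Chicken DT40 Tdp1-/- cells complemented with human TDP1, 400 cells/well, exposed to compounds plus 20 nM camptothecin for at least 48 h at 37 C; viability read as ATP content by CellTiter-Glo luminescence.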
IL-1B inflam inh – inhibitors of inflammasome signaling (IL-1 beta secretion). THP-1 LPS/ATP IL-1B secretion, AlphaLISA, 16 h; hits give low values. activity change, % at 57.5 µM. 4.7% of 360,000 active; in the data active = activity change below about -50%; inconclusive = mostly about -30% to -49%
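THP-1 cells pretreated 1 hr with compounds (up to 57.5 uM final), then stimulated with LPS (250 ng/mL final) plus ATP (1.25 mM final); secreted IL-1B measured by AlphaLISA after 16 hr, decreased signal indicating inhibition.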
DT40 TDP1 no CPT – qHTS for Inhibitors of human tyrosyl-DNA phosphodiesterase 1 (TDP1): qHTS in cells in absence of CPT | DT40 Tdp1-/- hTDP1 cells, no CPT, ATP luminescence, 48 h | Potency, µM (titrated, usually from 46.2 µM), without a hit: at the highest dose activity change, negative = growth inhibition, usual class: inhibitors | 15% of 420,000 active | AID 686978, 2013; also: potency is read from the fitted curve at half-maximal effect; nearly all actives have a fitted effect of over 55% in size
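No-CPT arm: Tdp1-/-;hTDP1 DT40 cells (400/well) plus compounds, incubated ≥48 hr at 37 °C. Readout CellTiter-Glo luminescence.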
HT1080 IDH1KD tx – toxicity to HT-1080 IDH1 knockdown cells (counter line) | HT-1080 IDH1 knockdown viability, ATP luminescence, 48 h | AID 686971 | Potency, µM (highest dose often 46.1 µM), without a hit: at the highest dose activity, negative = toxicity, usual class: cytotoxic | 2% of 360,000 active;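 also: potency is read from the fitted curve at half-maximal effect; 0% = DMSO wells and -100% = cell-free medium wells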
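Cytotoxicity counter-line: IDH1KD HT-1080, 48 h, CellTiter-Glo. Curves classed by r2, magnitude and activity.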
* = called active by the depositor; ? = inconclusive; · = not tested or not shown; [ ] = another dose, or the depositor's remark. Unless noted, calls follow the shape of the dose curve; as a rule, active = well fitted curve in the direction sought with a large enough effect; inconclusive = small, poorly fitted or top-dose-only effect, or another doubt; inactive = no such curve, though single readings can be large; an effect the other way counts as inactive or inconclusive. Unless noted, % is scaled to controls: 0 for no effect and ±100 for the full control effect.

SMILES	HT1080-NT tox	TDP1 cell CPT	IL-1B inflam inh	DT40 TDP1 no CPT	HT1080 IDH1KD tx
COc1cccc(CNC(=O)C2(c3cccs3)CCOCC2)c1	·	-3.1%	·	-5.7%	·
Cc1cccc(NC(=O)CNC(=O)c2cccc(-n3cccc3)c2)c1C	-1.9%	-21.2%	-0.4	-8.7%	-0.9%
CC1=C(C(=O)OCc2ccccc2)C(c2cccnc2)n2ncnc2N1 (stereo unspecified)	-5.8%	18.4µM*	19.3	14.6µM*	-1.7%
CC1Cc2ccccc2N1C(=O)CSc1nnc(-c2ccc(S(=O)(=O)N3CCOCC3)cc2)n1C (stereo unspecified)	0.4%	16.4µM*	0.0	?	-3.0%
CCCC(=O)N(CC(=O)Nc1sc(C)c(C)c1C(N)=O)Cc1ccccc1	0.1%	11.6µM*	0.0	6.51µM*	1.1%
CCOc1ccccc1NS(=O)(=O)c1cc2c3c(c1)CC(=O)N3CCC2	-1.5%	-0.7%	41.2	6.7%	-1.7%
Cn1ccc2c(N3CCCCCC3)cc3c(c21)C1CCC3C1 (stereo unspecified)	-29.0%	14.6µM*	39.2	11.6µM*	-25.4%
CC(C)(C)C1CCc2c(sc(NC(=O)C3CCCO3)c2C(N)=O)C1 (stereo unspecified)	?	?	-9.2	18.4µM*	?
COc1ccc(N2CCN(C(=O)c3cc(NS(=O)(=O)c4ccc(F)cc4)ccn3)CC2)cc1	·	4.9%	·	4.9%	·
CC1(C(=O)OCC(=O)Nc2ccc(C(N)=O)cc2)CC1(Cl)Cl (stereo unspecified)	1.1%	4.8%	0.0	10.8%	-0.4%
O=C(/C=C/c1ccccc1)COC(=O)c1ccccc1	?	?	-8.0	9.2µM*	?
Clc1ccc(CSc2ncnc3c2ncn3C2CCCCO2)cc1 (stereo unspecified)	-18.7%	?	-25.6	16.4µM*	-29.2%
COc1cccc(C(=O)Nc2nc3nc(-c4ccccc4)cc(=O)n3[nH]2)c1	·	-1.9%	·	-16.3%	·
Cc1c(OCC(=O)NC2CCN(Cc3ccccc3)CC2)ccc2c3c(c(=O)oc12)CCC3	-4.2%	16.4µM*	-22.5	?	-3.0%
CCOC(=O)c1cccc(NC(=O)C2CCN(S(=O)(=O)c3ccc4c(c3)oc(=O)n4C)CC2)c1	·	?	·	20.6µM*	·
O=C(Nc1cc(=O)[nH]c(=O)[nH]1)c1cccc(C(F)(F)F)c1	-9.8%	-21.3%	13.8	-3.8%	-9.3%
Cc1cccc(CSc2nnc(-c3cccs3)n2Cc2ccco2)c1	-0.3%	?	-6.1	?	?
CC1=CC(=O)c2ccccc2C1=O	27.4%	8.2µM*	21.1	4.61µM*	4.8%
Oc1ccccc1-c1nc2cnccn2c1Nc1ccc2c(c1)OCCO2	-14.4%	?	13.2	-27.5%	-16.4%
CC(=O)Nc1cc(-c2ccccc2)cn2c(-c3ccc(F)c(Cl)c3)cnc12	-0.9%	23.1µM*	-11.6	?	?
CC(NC(=O)CCSc1nc(-c2ccc3c(c2)OCO3)cc(C(F)(F)F)n1)c1ccccc1 (stereo unspecified)	-0.6%	23.1µM*	12.9	?	-10.6%
CCC1CC2(C)NC(=O)c3c(sc4c3CC(C)(C)OC4)N2C1=O (stereo unspecified)	-5.4%	?	-5.6	20.6µM*	-0.2%
CCc1ccc(NC(=O)CCC(=O)N2CCSc3ccccc32)cc1	6.0%	20.6µM*	13.5	?	3.3%
Oc1cc(-c2ccccc2)c2ccccc2c1	?	18.4µM*	-112.9*	?	?
COc1cccc(NC(=O)CCN2CCN(c3ccccc3F)CC2)c1	0.9%	-28.7%	4.9	-12.4%	-2.1%
COC(C)c1oc2c(C)c3oc(=O)cc(C)c3cc2c1C (stereo unspecified)	0.2%	12.4%	-5.7	-17.7%	-25.5%
